# Assay outcomes deposited in PubChem by National Center for Advancing Translational Sciences (NCATS).
# 3T3 cytotox – Cytotoxic Profiling in NIH 3T3 Cell Line of Diverse Libraries Using Quantitative High-Throughput Screening; NIH 3T3 viability, CellTiter-Glo ATP luminescence, 48-72 h; Potency, µM (top dose mostly 96.7 µM), inactives show top-dose activity change, negative = cytotoxicity, actives largely listed as inhibitors; 4.3% of 94,000 active; also: nearly all actives have a fitted effect of over 55% in size
#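 Cytotoxicity is measured as loss of cellular ATP: NIH 3T3 cells (400/well) are exposed to compound for 48 or 72 hr at 37 °C, then CellTiter-Glo luminescence is imaged after 10 min at room temperature.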
# FLuc inh – Firefly luciferase inhibition profiling of diverse chemical library using quantitative high-throughput screening. Luciferin 4-monooxygenase (Photinus pyralis), P08659. purified P. pyralis luciferase, luminescence, biochemical. Potency, µM (highest dose often 115 µM), usual class: inhibitors. 2.5% of 76,000 active. AID 1347043, 2019; also: nearly all actives have a fitted effect of over 65% in size
# Target sequence (P08659 whole entry, looked up): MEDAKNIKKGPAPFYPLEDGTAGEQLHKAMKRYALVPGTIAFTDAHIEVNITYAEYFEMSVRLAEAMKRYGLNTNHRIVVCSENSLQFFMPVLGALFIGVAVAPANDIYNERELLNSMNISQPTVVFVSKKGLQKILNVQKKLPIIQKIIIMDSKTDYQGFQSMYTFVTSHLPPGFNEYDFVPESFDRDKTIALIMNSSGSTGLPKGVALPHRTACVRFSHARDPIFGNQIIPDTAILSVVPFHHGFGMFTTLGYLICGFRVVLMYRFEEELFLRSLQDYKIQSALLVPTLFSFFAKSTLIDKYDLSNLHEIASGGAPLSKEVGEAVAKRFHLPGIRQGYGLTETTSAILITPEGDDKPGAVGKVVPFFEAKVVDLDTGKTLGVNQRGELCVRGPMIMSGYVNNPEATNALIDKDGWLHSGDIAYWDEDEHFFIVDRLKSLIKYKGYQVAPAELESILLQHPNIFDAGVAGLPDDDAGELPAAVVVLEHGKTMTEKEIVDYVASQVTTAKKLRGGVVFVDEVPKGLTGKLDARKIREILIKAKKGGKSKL
#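 FLuc 10nM, D-luciferin 10uM, ATP 10uM, Mg acetate 10mM, Tris acetate pH 7.5, Tween/BSA; cpd qHTS; enzyme added last; CCD luminescence.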
# HEK293 tox – Cytotoxic Profiling in HEK 293 Cell Line of Diverse Libraries Using Quantitative High-Throughput Screening. HEK 293 viability, ATP luminescence (CellTiter-Glo), 48-72 h. Potency, µM (series often up to 115 µM), inactives show at the top dose activity change, negative = cytotoxicity, most hits filed as inhibitors. 6.6% of 94,000 active. AID 1345083, 2018; also: nearly all actives have a fitted effect of over 60% in size
#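 HEK 293 cells at 250 cells/well were exposed to compounds by pintool transfer for 48 or 72 hr at 37 degree Celsius, 5% CO2. Viability was read as ATP-coupled luminescence with CellTiter-Glo after 10 min at room temperature.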
# NPR1 antag – Natriuretic polypeptide receptor (hNpr1) antagonism - Primary qHTS | HEK293 hNpr1 GloSensor cGMP, ANP-stimulated luminescence | Potency, µM (titrated, usually from 46.3 µM), for inactives: at the highest dose activity change, negative = inhibition, usual class: inhibitors | AID 1347048, 2019 | 1.6% of 76,000 active; calls by dose curve; also: nearly all actives have a fitted effect of over 60% in size
#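 HEK293 cells stably expressing human Npr1 and cGMP GloSensor pGS-40F, loaded 2 h with 2% GloSensor reagent, given compound 30 min at room temperature. Luminescence read before and 20 min after 0.1 nM hNppA.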
# Active calls of the source: *; i = inactive; ? = inconclusive; · = no result shown; [ ] = another dose, or the depositor's remark. A selection: hits, their analogues and other compounds. The true share with any hit is near 11%. Unless noted, calls follow the shape of the dose curve; as a rule, active = well fitted curve in the direction sought with a large enough effect; inconclusive = small, poorly fitted or top-dose-only effect, or another doubt; inactive = no such curve, though single readings can be large; an effect the other way counts as inactive or inconclusive. % is scaled to controls: 0 for no effect and ±100 for the full control effect; potency is read from the fitted curve at half-maximal effect.
SMILES,3T3 cytotox,FLuc inh,HEK293 tox,NPR1 antag
COc1ccnc(-c2nnc3ccc(NC4CCOCC4)nn23)c1,79µM*,i,-25%[172 µM],-2%[70.6 µM]
O=C(NC1CCN(c2ccc3nnc(C4CC4)n3n2)C1)C1CCCC1 (centres undefined),-19%,·,i,·
COc1ccc(CNC(=O)[C@@H](C)C2CC[C@@]3(C)CC[C@H](NC(=O)COc4ccccc4)[C@@H](C)[C@@H]3[C@H]2O)cc1 (some centres undefined),32µM*,i,22µM*,?
Cc1ncc2n1C(=O)N(C1CCN(Cc3cccc(C(F)(F)F)c3)CC1)C2,?,i,?,-7%
CCc1nc(-c2c3n(c(=O)n(CC(=O)c4ccc(Cl)cc4)c2=O)CCCC3)no1,-18%,?,-25%,5%
CCc1ccc(S(=O)(=O)c2nnn3c2nc(NCc2ccc(F)cc2)c2ccccc23)cc1,?,·,-21%,·
O=C(NC[C@H]1Cn2c(-c3ccc4c(c3)OCO4)cnc2CO1)c1ccc2c(c1)OCO2,28µM*,?,63µM*,-27%[70.6 µM]
CN(C)c1cccc(C(=O)N2CCC3(CC2)N=C(c2ccccc2)NO3)c1,-11%,?,-30%,-2%
Cc1cc(C)cc(-c2ccc(C=O)cc2)c1,?,·,126µM*,·
CCN(CC)CCNC(=O)C1CCCN(S(=O)(=O)c2ccccc2)CCC(=O)NCC1 (centres undefined),i,i,i,2%
Cn1nc(C2CCCN(C(=O)c3ccccc3)C2)n(C2CCCC2)c1=O (centres undefined),-31%,·,-20%,·
COc1cccc(-c2ccc(C(=O)N3CCC(NC(=O)Nc4ccccc4F)CC3)cc2)c1,?,·,16µM*,·
Cc1cc(Cn2cc3c4c(cccc42)[C@H](CC(C)C)N[C@H](C(=O)NC(C)C)C3)no1,50µM*,i,45µM*,-5%[70.6 µM]
O=C(Nc1ccc2nnc(-c3ccc(C(=O)N4CCSCC4)cc3)n2c1)C1CCC1,?,i,?,-8%
CN(Cc1cccnc1)c1ccc2ncc(Nc3ccc4c(c3)OCO4)n2n1,?,i,?,-30%[70.6 µM]
CC1=NS(=O)(=O)N(C)C=C1C(=O)OCc1nc(-c2ccc(Cl)cc2)no1,-29%,?,?,10µM*
CC(=O)N1CCN(C(=O)c2ccc3nnc(-c4ccc(OC(F)(F)F)cc4)n3c2)CC1,-22%,·,1%,·
CN(C(=O)c1cccc(Cl)c1)C1CCCc2ccccc21 (centres undefined),?,i,71µM*,-14%[70.6 µM]
O=C(Cc1c[nH]c2ncc(-c3ccncc3)cc12)NCc1cccnc1,79µM*,i,?,3%[70.6 µM]
O=C(C1CCCC1)N1CCN(c2nccc(Nc3ccccc3F)n2)CC1,22µM*,·,?,·
COC(=O)c1ccccc1NC(=O)N1CCC[C@@H](O)[C@H](NC(=O)c2ccc(OCc3c(C)noc3C)cc2)C1,40µM*,i,?,-4%
CC(Cn1cccn1)C(=O)N1CCc2onc(-c3ccc(F)c(F)c3)c2C1 (centres undefined),-28%,i,?,-11%
O=C1CCN(C[C@@H](O)COCc2ccccc2)c2ccc(F)cc2CN1Cc1ccccc1,?,·,45µM*,·
O=C(NCc1ccccc1)C1CCCN(c2ccnc3ccnn23)C1 (centres undefined),?,·,100µM*,·
COc1ccc(Nc2ccnc(N3CCCC(C(=O)NC4CCCC4)C3)n2)cc1 (centres undefined),40µM*,·,?,·
SMILES,3T3 cytotox,FLuc inh,HEK293 tox,NPR1 antag
CC1CCCN1C(=O)c1cn2cc(-c3cccc(Cl)c3)n(CC3CC3)c(=O)c2n1 (centres undefined),25µM*,i,?,-9%
COc1ccc(CN2CCCC3(C2)C(=NC2CCCC2)NC(=O)N3c2cccnc2)cc1 (centres undefined),22µM*,·,-10%,·
CS(=O)(=O)N1CCCN(CC2CCCCC2)CCNC(=O)CC1c1ccccc1 (centres undefined),-11%,i,-17%,-4%
Cc1ccc(CC(=O)NC2CCN(c3cc(-c4cccs4)[nH]n3)C2)cc1 (centres undefined),?,i,?,-23%
CC(C)(C)c1csc(NC(=O)C2CC(=O)N(c3n[nH]c4cccc(F)c34)C2)n1 (centres undefined),?,i,45µM*,-18%
CN1C(=O)CCC2(CNC(=O)c3ccccc3F)CCC=C12 (centres undefined),-8%,·,i,·
